CDK5 inh = blocks human CDK5/p35 kinase activity. Q00535+Q15078. Recombinant CDK5/p35, ADP-Glo luminescence, 60 min. inhibition, % at 10 µM. 330,000 compounds, 0.01% hits. AID 488839;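 active = highest replicate inhibition of at least 50% and at least 75% of replicates reaching 50%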;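 note: plate controls were DMSO neutral control for no effect and GW8510 at 10 µM for full effect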
Rtt109 Vps75 = C. albicans Rtt109 histone acetyltransferase inhibition; Q5AAJ8; purified Rtt109/Vps75, ThioGlo CoA-SH fluorescence, 4 h; inhibition, % at 34.9 µM; 330,000 compounds, 0.16% hits; AID 540336;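 active = inhibition of at least 50% in every replicate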
Target sequence (Q5AAJ8 whole entry, looked up): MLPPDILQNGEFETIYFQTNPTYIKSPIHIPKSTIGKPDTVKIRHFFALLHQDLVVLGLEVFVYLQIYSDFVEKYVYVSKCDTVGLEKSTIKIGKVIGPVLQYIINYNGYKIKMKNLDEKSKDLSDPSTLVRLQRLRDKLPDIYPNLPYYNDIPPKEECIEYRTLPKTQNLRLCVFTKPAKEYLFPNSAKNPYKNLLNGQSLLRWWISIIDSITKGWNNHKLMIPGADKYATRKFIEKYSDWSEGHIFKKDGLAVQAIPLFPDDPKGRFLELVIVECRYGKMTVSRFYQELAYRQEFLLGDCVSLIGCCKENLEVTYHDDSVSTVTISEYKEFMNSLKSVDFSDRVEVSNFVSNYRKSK
esBAF inh = SWI/SNF esBAF complex inhibition | mouse ES cells, Bmi1-luciferase knock-in reporter, 24 h; 100% = twice the neutral-well signal | reporter increase, % at 12.5 µM | 350,000 compounds, 2% hits | AID 602393; in the data active = activation above about 40%;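 note: 0% = median of the plate's neutral control wells and 100% = double that signal; a rise in the Bmi1 reporter signal indicates esBAF inhibition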
SMARCA2 activ = activators of SMARCA2 function. AID 652017. MG213 cells, MMTV-luciferase reporter, dexamethasone, overnight. 370,000 compounds, 1% hits. activation, % at 9.1 µM; in the data active = activation above about 7.8%;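 note: 0% = vehicle wells and 100% = reference activator wells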
dFosB activator = enhances mouse delta FosB homodimer DNA binding | AID 493131 | activation, % at 25 µM | 340,000 compounds, 0.99% hits | purified delta FosB, TAMRA-CDK5 oligo fluorescence polarization; percent of positive-control signal above neutral wells;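 active = mean activation above about 17%, with every replicate also reaching it, limit read from the data, passing the limit was not always enough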
Dyrk1A ADPGlo = Dyrk1A (rat) kinase inhibition | 310,000 compounds, 0.43% hits | ADP-Glo luminescence, NFATc1 peptide | Q63470 | AID 504441 | inhibition, % at 12.5 µM; in the data active = inhibition above about 50%;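 note: plate controls were vehicle with enzyme for no effect and no enzyme for full effect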
SMARCA2 act conf = confirmation of SMARCA2 (BRM) function activators | shares compounds with SMARCA2 activ | MG213 cells, MMTV-luciferase with dexamethasone, luminescence, overnight; MG213 cells expressing E1A, Rb sequestered; DMSO wells 0%, reference activator 100% | activation, % at 9.1 µM | 3,500 compounds, 30% hits | AID 652260;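 active = activation above its plate's cutoff, the mean activation of tested wells plus 3 SD, cut at about 7.9% in these data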
VP16 Luc act = activates GAL4-VP16 luciferase, flagging SMARCA2 activator hits | shares compounds with SMARCA2 activ | HEK293 GAL4-VP16 pG5luc reporter, luciferase luminescence; scaled: DMSO wells 0%, SAHA wells 100% | activation, % at 9.1 µM | 3,500 compounds, 41% hits;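 active = activation above the solvent-only control well mean plus 3 SD, averaged across control plates, cut at about 5.2% in these data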
Starred values were filed as active, the others as inactive; ? = inconclusive; . = no result shown. Rows were chosen to be rich in hits. Some 3.2% of all compounds tested hit in one or more screens of this group.

SMILES	CDK5 inh	Rtt109 Vps75	esBAF inh	SMARCA2 activ	dFosB activator	Dyrk1A ADPGlo	SMARCA2 act conf	VP16 Luc act
CCOC(=O)/C(C#N)=C/c1c(Oc2cc(C)cc(C)c2)nc2ccccn2c1=O	1	2	.	8.2*	-2	-1	-3	0
C=CCNC(=O)/C(C#N)=C/c1ccccc1OCc1ccc(C(=O)OC)cc1	0	.	.	2	-16	-2	.	.
CO[C@H]1CN(C)C(=O)c2ccc(NC(=O)C3CCOCC3)cc2OC[C@@H](C)N(C(=O)c2ccccc2)C[C@H]1C	.	.	-6	.	.	.	.	.
COc1cccc2cc(C(=O)OCC(=O)NCc3ccc4c(c3)OCO4)c(=O)oc12	-2	3	.	11*	-8	-7	6	5
CCC(=O)N(C)C[C@@H]1Oc2ncc(-c3ccccc3C)cc2C(=O)N([C@H](C)CO)C[C@H]1C	.	.	-4	.	.	.	.	.
COCC(=O)Nc1ccc2c(c1)[C@@H]1C[C@H](CC(=O)N3CCCCC3)O[C@@H](CO)[C@@H]1O2	.	.	7	.	.	.	.	.
COc1ccc(-c2nc(Cn3c(SCc4cccc(F)c4)nc4ccncc43)c(C)o2)cc1OC	-1	0	17	-2	?	-2	.	.
CCN(CC)C(=O)Oc1ccc2c(=O)c(-c3ccc(OC)cc3)c(C)oc2c1	0	-4	15	0	-14	1	.	.
CC(OC(=O)c1ccc(Cl)nc1)C(=O)Nc1ccc(S(=O)(=O)N2CCCC2)cc1 (configuration not stated)	-2	5	-5	0	-11	-5	.	.
C[C@@H]1CCCCO[C@@H](CN(C)CC2CC2)[C@@H](C)CN([C@H](C)CO)C(=O)c2cc(NS(=O)(=O)c3cccs3)ccc2O1	.	.	6	.	.	.	.	.
O=C1NC(=Nc2ccc3ccccc3c2)S/C1=C/c1ccco1	0	2	15	10*	-1	2	6	4
N#CC(C#N)=C1SC(=Nc2ccccc2)C(=Nc2ccccc2)N1c1ccccc1	-1	-2	.	14*	-7	.	-3	4
CCOCCCNC(=O)C(c1ccccc1)N(Cc1cccs1)C(=O)CNC(=O)c1ccccc1 (configuration not stated)	.	4	-1	8.7*	-4	-3	-3	1
CCn1c(C)csc1=NC(=O)c1ccccc1O	4	-1	?	12*	-4	32	4	8.0*
CCCCCn1nnnc1C1(C)CCSCC(=O)N1Cc1ccco1 (configuration not stated)	.	.	.	8.4*	.	.	-1	-1
CCOC(=O)c1c(C)[nH]c(C(=O)OCC(=O)NCc2ccccc2)c1C	0	-4	19	2	12	-6	.	.
CCCNC(=O)N1C[C@@H](C)[C@H](OC)CN(C)C(=O)c2cc(NC(=O)CCC)ccc2OC[C@H]1C	.	.	3	.	.	.	.	.
CCCCCCOC(=O)c1ccc(N)cc1	1	-2	.	8.0*	-1	-4	6	5.8*
Cc1cccc(NC(=O)Nc2nnc(N3CCCCC3C)s2)c1C (configuration not stated)	-1	-3	20	8.0*	-3	4	-2	2
O=C(O)/C=C/C(=O)c1ccc2c(c1)CCc1ccccc1-2	8	144*	44*	11*	-10	-5	7	6.5*
CO[C@H]1CN(C)C(=O)c2cc(NC(=O)C3CC3)ccc2OC[C@H](C)N(C(=O)Cc2ccccn2)C[C@H]1C	.	.	0	.	.	.	.	.
CN(C)Cc1cc(O)c(CN(C)C)cc1O	-2	10	.	8.0*	-2	-6	7	2
COc1ccc(C2=NN(C(=O)c3ccco3)C(c3cccs3)C2)cc1OC (configuration not stated)	.	.	16	12*	.	.	18*	5
Cn1c2ccccc2c(=O)c2ccc(F)cc21	1	-83	13	4	0	36	.	.
O=C(NCCc1ccc(F)cc1)c1coc(=O)c(Br)c1	1	0	-4	27*	1	-3	-8	4
O=C(CCN1C(=O)COc2ccccc21)NCCN1CCN(c2ccccc2F)CC1	-5	-11	.	8.7*	1	-3	-1	2
